{"source": "PubChem BioAssay (NCATS)", "note": "Inconclusive results are not listed. The source made the active and inactive calls. Calls come from the whole dose curve; as a rule, active = well fitted cell-killing curve with a large enough effect; inconclusive = small, poorly fitted or top-dose-only effect, or effect the other way; inactive = flat fitted curve, though single readings scatter. % is set by controls: 0 for no effect and ±100 for the full control effect."}
{"system": "Tov112D", "assay": "Primary qHTS to identify gynecologic anti-cancer compounds using libraries of approved drugs and bioactive compounds (AID 1345084); note: nearly all actives have a fitted effect of over 55% in size", "settings": "Gynecologic cancer cell panel viability, ATPlite luminescence, 48 h; series mostly up to 57.5 µM; activity change, negative = cytotoxicity: at the top concentration", "summary_of_the_method": "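48 h compound exposure at 37 C, 5% CO2; five-point qHTS. ATPlite luminescence readout of cell ATP.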"}
{"smiles": "CCOc1cc(C(C)(C)C)ccc1C1=N[C@@](C)(c2ccc(Cl)cc2)[C@@](C)(c2ccc(Cl)cc2)N1C(=O)N1CCN(CC(=O)N2CCOCC2)CC1", "activity change, negative = cytotoxicity": "-0.851% [at 38.5 µM] (inactive)"}
{"smiles": "O=C(NO)c1ccc(CC(=O)N(CCO)c2ccccc2)cc1", "activity change, negative = cytotoxicity": "12.1% (inactive)"}
{"smiles": "Fc1ccc(N2CCCCC2)c(NC(=S)c2ccncc2)c1", "activity change, negative = cytotoxicity": "8.96% (inactive)"}
{"smiles": "CCC(C(C)O)n1ncn(-c2ccc(N3CCN(c4ccc(OCC5COC(Cn6cncn6)(c6ccc(F)cc6F)C5)cc4)CC3)cc2)c1=O", "note": "(stereo not given)", "activity change, negative = cytotoxicity": "-4.26% (inactive)"}
{"smiles": "CC(C)c1cccc(C(C)C)c1NC(=O)Nc1ccc(Sc2ccc([N+](=O)[O-])cc2)cc1", "activity change, negative = cytotoxicity": "-1.46% (inactive)"}
{"smiles": "CCCCNc1ncc(-c2ccc(CN3CCOCC3)cn2)c(NC2CCC(O)CC2)n1", "note": "(stereo not given)", "activity change, negative = cytotoxicity": "-4.54% [at 25.3 µM] (inactive)"}
{"smiles": "CN1CCN(S(=O)(=O)c2ccc(-c3cnc(N)c(C(=O)Nc4cccnc4)n3)cc2)CC1", "activity change, negative = cytotoxicity": "10.3% [at 25.3 µM] (inactive)"}
{"smiles": "COc1ccc2nc3n[nH]c(C)c3c(NCCOCCO)c2c1", "activity change, negative = cytotoxicity": "-17.7% (inactive)"}
{"smiles": "CC(C)C[C@@H]1NC(=O)[C@@H](Cc2ccccc2)NC(=O)C(CCCCCC(=O)C2CO2)NC(=O)[C@@H]2CCCCN2C1=O", "note": "(stereo not given in full)", "activity change, negative = cytotoxicity": "-4.49% [at 25.3 µM] (inactive)"}
{"smiles": "CC(=O)C1(C)CCC2C3C=C(C)C4=CC(=O)CCC4(C)C3CCC21C", "note": "(stereo not given)", "activity change, negative = cytotoxicity": "-3.45% (inactive)"}
{"smiles": "CC(=O)OC1C(OC(=O)c2ccccc2)C2C(=C(C)CCC2(C)C)C23CCC(C)(C2)C(=O)CC13", "note": "(stereo not given)", "activity change, negative = cytotoxicity": "-24.8% [at 25.3 µM] (inactive)"}
{"smiles": "COc1ccc2[nH]c(=O)c3c(c2c1)OC(C)(C)C=C3", "activity change, negative = cytotoxicity": "-6.39% (inactive)"}
{"smiles": "O=C(N[C@@H]1CCCc2c1cnn2-c1ccc(F)cc1F)c1ccccn1", "activity change, negative = cytotoxicity": "-2.5% (inactive)"}
{"smiles": "CCCc1ccc(OCC(=O)N(Cc2nc(-c3cccnc3)no2)C(C)C)cc1", "activity change, negative = cytotoxicity": "-4.51% (inactive)"}
{"smiles": "CC(C)OC(=O)N1CCC(Oc2ncnc3c2cnn3-c2ccc(S(C)(=O)=O)cc2F)CC1", "activity change, negative = cytotoxicity": "-1.55% (inactive)"}
